High-throughput results: PubChem, several laboratories
Most compounds without a hit are left out; they make up all but 5.4% or so of the library.
APOBEC3A inh: APOBEC3A ssDNA deaminase inhibitors, primary screen, selectivity assay for APOBEC3G inhibitor project, biochemical, FAM/TAMRA oligo cleavage fluorescence | DNA dC->dU-editing enzyme APOBEC-3A (Homo sapiens), P31941 | recombinant A3A, FAM/TAMRA ssDNA deamination fluorescence | inhibition, % at 20 µM | 0.41% of 330,000 active;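 active = at least 40% inhibition at 20 µM here, with at most 30% in a related deaminase screen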;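 also: plate controls were A3A with DMSO for no effect and wells lacking A3A enzyme for full effect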
ALR H2O2 inh: inhibitors of human ALR sulfhydryl oxidase, primary screen, biochemical, H2O2 detection, HRP-luminol luminescence, single point; inhibition, % (concentration not given with the values); 3.8% of 290,000 active; purified ALR, DTT oxidation; FAD-linked sulfhydryl oxidase ALR (Homo sapiens), P55789; AID 485317, 2010;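 active = mean replicate inhibition above about 79%, with every replicate also reaching it, limit read from the data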
aDG glyco act: activators of alpha-DG glycosylation, primary screen, uHTS, Pro5-aDG cells, AlphaScreen; activation, % at 10 µM; alpha-DG glycosylation AlphaScreen (IIH6); 0% Pro5, 100% B10-LARGE cell signal; AID 624168, 2012; 0.22% of 360,000 active;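 active = activation of at least 8% versus controls, or a plate z-score of at least 8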;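 also: Pro5 are CHO cells carrying HIG-tagged alpha-DG that lacks glycosylation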
rCAG binder: binders of r(CAG) RNA repeats, primary screen, biochemical, fluorescence | r(CAG) RNA repeat, TO-PRO-1 dye displacement fluorescence | inhibition, % at 3 µM | 1.3% of 370,000 active;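 active = inhibition above the plate cutoff, the mean of all test compounds on that plate plus 3 SD, cut at about 35% in these data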;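 also: 0% = DMSO alone and 100% = 100 µM mitoxantrone as full dye displacement; higher means more dye released from RNA so lower well fluorescence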
PHOSPHO1 inh: PubChem AID 1565; recombinant PHOSPHO1, absorbance phosphatase assay; Phosphoethanolamine/phosphocholine phosphatase (Homo sapiens), Q8TCT1; 1.1% of 290,000 active; inhibition, % at 13.3 µM; in the data active = inhibition above about 60%
Target sequence (Q8TCT1 whole entry, looked up): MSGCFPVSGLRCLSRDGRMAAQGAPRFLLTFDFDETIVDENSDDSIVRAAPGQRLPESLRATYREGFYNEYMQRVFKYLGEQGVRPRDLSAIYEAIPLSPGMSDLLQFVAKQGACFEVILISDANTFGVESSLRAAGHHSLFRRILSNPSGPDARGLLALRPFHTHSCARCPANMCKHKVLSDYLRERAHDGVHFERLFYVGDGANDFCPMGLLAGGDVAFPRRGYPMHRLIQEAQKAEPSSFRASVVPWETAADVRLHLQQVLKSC
APOBEC3G inh: APOBEC3G DNA deaminase inhibitors, primary screen, biochemical, fluorescence, single-stranded DNA substrate, uHTS | recombinant A3G, ssDNA deamination FAM/TAMRA fluorescence | inhibition, % at 20 µM | 0.28% of 330,000 active | AID 493012, 2011;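 active = inhibition of at least 40% at 20 µM, with no more than 30% in the related APOBEC3A deaminase screen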;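 also: plate controls were DMSO wells with A3G for no effect and wells lacking A3G enzyme for full effect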
Target sequence (Q9HC16 whole entry, looked up): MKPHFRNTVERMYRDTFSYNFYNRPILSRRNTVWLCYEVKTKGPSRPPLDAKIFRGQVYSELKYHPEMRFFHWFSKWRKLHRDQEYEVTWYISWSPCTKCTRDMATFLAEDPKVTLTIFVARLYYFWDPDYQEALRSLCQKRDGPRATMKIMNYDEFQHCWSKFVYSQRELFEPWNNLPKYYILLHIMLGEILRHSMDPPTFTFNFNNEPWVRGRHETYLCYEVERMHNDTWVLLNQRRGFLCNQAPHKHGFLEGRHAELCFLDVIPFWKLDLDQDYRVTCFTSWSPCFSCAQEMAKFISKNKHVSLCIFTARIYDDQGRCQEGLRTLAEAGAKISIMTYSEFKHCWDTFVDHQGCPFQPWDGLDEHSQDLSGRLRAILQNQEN
The depositor's hits bear a star.

How did Clc1ccc(-c2cn3nc4c(nc3n2)CCCC4)cc1 do in these assays?
APOBEC3A inh: -2; ALR H2O2 inh: -1; aDG glyco act: 0; rCAG binder: -13; PHOSPHO1 inh: 88*; APOBEC3G inh: 0

What do the screens show for `O=C(CSc1nccc(=O)[nH]1)Nc1ccc2ccccc2c1`?
APOBEC3A inh: -4; ALR H2O2 inh: 12; aDG glyco act: 0; rCAG binder: 9; APOBEC3G inh: -6

What do the screens show for `CCN1Cc2nnn(Cc3ccc(C)cc3)c2-c2ccccc2S1(=O)=O`?
rCAG binder: 0

How did C/C(=N\Nc1ccc(C)c(Cl)c1)c1ccncc1 do in these assays?
APOBEC3A inh: 1; aDG glyco act: 0; rCAG binder: 14; PHOSPHO1 inh: 23; APOBEC3G inh: 6

Results for COc1cccc(Nc2nnc(SCC(=O)Nc3sccc3C(N)=O)s2)c1 ?
APOBEC3A inh: -1; ALR H2O2 inh: 2; aDG glyco act: 0; rCAG binder: 25; PHOSPHO1 inh: 62*; APOBEC3G inh: -7

How did COc1ccc(N2CCN(C(=O)Cc3ccc(OC)c(OC)c3)CC2)cc1 do in these assays?
APOBEC3A inh: 3; ALR H2O2 inh: 88*; aDG glyco act: 0; rCAG binder: -7; PHOSPHO1 inh: 5; APOBEC3G inh: -2

Results for CCCCSc1nc2c(cc1C#N)CCC2 ?
APOBEC3A inh: -1; ALR H2O2 inh: -33; aDG glyco act: 0; rCAG binder: 1; PHOSPHO1 inh: 7; APOBEC3G inh: -7

What do the screens show for `C1=C(c2ccco2)N2CCN=C2S1`?
APOBEC3A inh: -13; ALR H2O2 inh: 80*; aDG glyco act: 0; rCAG binder: -2; PHOSPHO1 inh: 29; APOBEC3G inh: 2

How did Cc1noc(NS(=O)(=O)c2ccc(NC(=O)CSc3nnc(-c4ccccc4)n3C3CCCCC3)cc2)c1C do in these assays?
APOBEC3A inh: 2; ALR H2O2 inh: 98*; aDG glyco act: 0; rCAG binder: 63*; PHOSPHO1 inh: 12; APOBEC3G inh: -2

Results for COc1cc(OC)cc(-c2cn[nH]c2N)c1 ?
APOBEC3A inh: -3; ALR H2O2 inh: 99*; aDG glyco act: 0; rCAG binder: 10; PHOSPHO1 inh: 52; APOBEC3G inh: -7

What do the screens show for `Cc1c(N=Cc2cc(Br)cc(Br)c2O)cccc1C(=O)O`?
APOBEC3A inh: 1; ALR H2O2 inh: 98*; aDG glyco act: 0; rCAG binder: 1; PHOSPHO1 inh: -14; APOBEC3G inh: -9

What do the screens show for `C=CCOC(=O)C1=C(C)NC(SCC(=O)Nc2ccc(C)c(Cl)c2)=C(C#N)C1c1ccco1` (configuration not stated)?
APOBEC3A inh: 2; ALR H2O2 inh: 98*; aDG glyco act: 2; rCAG binder: 8; PHOSPHO1 inh: 15; APOBEC3G inh: 2

Results for C[C@H]1COc2cc(NCCCN3CCOCC3)ccc2S(=O)(=O)N1 ?
rCAG binder: 2

What do the screens show for `C[C@]12CC[C@@H]3c4ccc(OC(=O)c5ccccc5)cc4CC[C@H]3[C@@H]1CC[C@@H]2O`?
APOBEC3A inh: -1; ALR H2O2 inh: -14; aDG glyco act: 0; rCAG binder: 4; PHOSPHO1 inh: 1; APOBEC3G inh: -6

Results for O=C(CSc1nc2ccccc2[nH]1)Nc1cccc(S(=O)(=O)N2CCOCC2)c1 ?
APOBEC3A inh: 0; aDG glyco act: 0; rCAG binder: 8; PHOSPHO1 inh: -15; APOBEC3G inh: -8

Results for O=C(CSc1nnc(C2CC2)n1C1CC1)c1ccc(F)cc1 ?
APOBEC3A inh: -3; ALR H2O2 inh: inconclusive; aDG glyco act: 0; rCAG binder: 3; APOBEC3G inh: -4

What do the screens show for `C=CCNC(=O)c1onc(CSc2ccccc2)c1C(=O)O`?
APOBEC3A inh: 4; ALR H2O2 inh: 9; aDG glyco act: 0; rCAG binder: 6; PHOSPHO1 inh: 33; APOBEC3G inh: -2

How did Cc1noc(C)c1C(C)C1=CCCCC1 (configuration not stated) do in these assays?
rCAG binder: 3

Results for COc1ccc(NC(=O)CSCC(=O)Nc2sccc2C#N)cc1 ?
APOBEC3A inh: -3; ALR H2O2 inh: 99*; aDG glyco act: 2; rCAG binder: 8; APOBEC3G inh: -4

What do the screens show for `CCOc1cc(C)ccc1OCc1nnc(SCC(=O)c2cccc([N+](=O)[O-])c2)n1CC`?
APOBEC3A inh: -7; ALR H2O2 inh: 0; aDG glyco act: 0; rCAG binder: 9; PHOSPHO1 inh: 88*; APOBEC3G inh: -4

How did CC(C)CN(CC(C)C)c1nnc(N)s1 do in these assays?
APOBEC3A inh: 1; ALR H2O2 inh: 99*; aDG glyco act: 0; rCAG binder: 4; PHOSPHO1 inh: 11; APOBEC3G inh: -2

What do the screens show for `Cn1ccc2ccc(-c3ccc4c(c3)[C@]3(CCC[C@@H](OCc5ccccc5)[C@@H]3NC(=O)CCc3ccccc3)C(=O)N4Cc3ccccc3)cc21`?
rCAG binder: 12

Results for CCn1c(SCC(=O)Nc2ccc(Cl)cc2)nnc1C1CC1 ?
APOBEC3A inh: 0; ALR H2O2 inh: -9; aDG glyco act: 0; rCAG binder: -4; PHOSPHO1 inh: -9; APOBEC3G inh: 5

How did CC(=O)OCCn1c([N+](=O)[O-])cnc1C=[N+]([O-])C1CCCCC1 do in these assays?
aDG glyco act: 0; rCAG binder: 0

What do the screens show for `CC(=O)N1CCN(c2nnnn2-c2ccccc2)CC1`?
APOBEC3A inh: 2; ALR H2O2 inh: -10; aDG glyco act: 0; rCAG binder: -1; PHOSPHO1 inh: -4; APOBEC3G inh: -7

Results for S=c1[nH]ncn1NCc1ccc(Cl)cc1Cl ?
APOBEC3A inh: 1; ALR H2O2 inh: 89*; aDG glyco act: 0; rCAG binder: -5; PHOSPHO1 inh: -67; APOBEC3G inh: 31

How did COc1ccc(Cl)cc1-c1cc(C(=O)NCc2ccc(F)cc2)[nH]n1 do in these assays?
aDG glyco act: 1; rCAG binder: 3

What do the screens show for `O=C(CC1C(=O)Nc2ccccc2N1CC(=O)N1CCCC1)Nc1ccc(Br)cc1` (configuration not stated)?
APOBEC3A inh: 0; ALR H2O2 inh: 98*; aDG glyco act: 0; rCAG binder: 11; APOBEC3G inh: -1

How did CCOc1ccccc1NC(=O)COC(=O)COc1cccc2c1OC(C)(C)C2 do in these assays?
aDG glyco act: 0; rCAG binder: 0

How did COc1ccc(Cl)cc1NC(=O)CSc1nnc(Cc2ccc(C)cc2)c(=O)[nH]1 do in these assays?
APOBEC3A inh: -1; ALR H2O2 inh: 6; aDG glyco act: 0; rCAG binder: 75*; APOBEC3G inh: -6
